The text below walks through data of PubChem BioAssay.

Values without a mark were called inactive. Activity calls are given as the source filed them. Rule as the data show it, unless noted: active = inhibition above about 30%; inactive = the rest.

In test [1] the target is Nuclear receptor coactivator 3 (Homo sapiens) (UniProt Q9Y6Q9). Put plainly: NCOA3 GAL4-fusion reporter inhibition – cell-based, luminescence, quadruplicate, confirmation (AID 588792;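 active = mean inhibition over 43.08%, the solvent-only control mean plus 3 SD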;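 also: 0% = DMSO treated cells and 100% = gossypol at 36 µM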). The note with it: HEK293 GAL4-SRC3 luciferase reporter, at 3.6 µM, stronger effect = higher value.
For test [2], the system named is transactivating tegument protein VP16 (Human herpesvirus 1), Gal4-VP16 luciferase reporter. Put plainly: repression of VP16-driven luciferase reporter – cell-based, luminescence, high throughput, counter-screen for SRC3 inhibitor project (AID 588794). The note with it: mammalian cells, at 3.6 µM, stronger effect = higher value. A general note: Reporter assays use an easily measured gene product as a stand-in for the process of interest.

For test [3], the target named is Nuclear receptor coactivator 1 (Homo sapiens) (UniProt Q15788). Put plainly: NCOA1 GAL4-fusion reporter inhibition – cell-based, luminescence, quadruplicate, confirmation (AID 588820;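 active = mean inhibition above 46.68%, the untreated control wells mean plus 3 SD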;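 also: 0% = DMSO wells and 100% = gossypol 36 µM treated wells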). Conditions: HEK293 GAL4-SRC1 luciferase reporter, at 3.6 µM, stronger effect = higher value.
Test [4] can be described thus: repression of VP16-driven luciferase reporter – cell-based, luminescence, high throughput, counter-screen for SRC1 inhibitor project (AID 588824; in the data active = inhibition above about 25%). Conditions: cell-based VP16 transactivation luciferase luminescence; at 3.6 µM; stronger effect = higher value.

Nuclear receptor coactivator 3 (Homo sapiens), sequence (Q9Y6Q9 whole entry, looked up, the tested form may be a part): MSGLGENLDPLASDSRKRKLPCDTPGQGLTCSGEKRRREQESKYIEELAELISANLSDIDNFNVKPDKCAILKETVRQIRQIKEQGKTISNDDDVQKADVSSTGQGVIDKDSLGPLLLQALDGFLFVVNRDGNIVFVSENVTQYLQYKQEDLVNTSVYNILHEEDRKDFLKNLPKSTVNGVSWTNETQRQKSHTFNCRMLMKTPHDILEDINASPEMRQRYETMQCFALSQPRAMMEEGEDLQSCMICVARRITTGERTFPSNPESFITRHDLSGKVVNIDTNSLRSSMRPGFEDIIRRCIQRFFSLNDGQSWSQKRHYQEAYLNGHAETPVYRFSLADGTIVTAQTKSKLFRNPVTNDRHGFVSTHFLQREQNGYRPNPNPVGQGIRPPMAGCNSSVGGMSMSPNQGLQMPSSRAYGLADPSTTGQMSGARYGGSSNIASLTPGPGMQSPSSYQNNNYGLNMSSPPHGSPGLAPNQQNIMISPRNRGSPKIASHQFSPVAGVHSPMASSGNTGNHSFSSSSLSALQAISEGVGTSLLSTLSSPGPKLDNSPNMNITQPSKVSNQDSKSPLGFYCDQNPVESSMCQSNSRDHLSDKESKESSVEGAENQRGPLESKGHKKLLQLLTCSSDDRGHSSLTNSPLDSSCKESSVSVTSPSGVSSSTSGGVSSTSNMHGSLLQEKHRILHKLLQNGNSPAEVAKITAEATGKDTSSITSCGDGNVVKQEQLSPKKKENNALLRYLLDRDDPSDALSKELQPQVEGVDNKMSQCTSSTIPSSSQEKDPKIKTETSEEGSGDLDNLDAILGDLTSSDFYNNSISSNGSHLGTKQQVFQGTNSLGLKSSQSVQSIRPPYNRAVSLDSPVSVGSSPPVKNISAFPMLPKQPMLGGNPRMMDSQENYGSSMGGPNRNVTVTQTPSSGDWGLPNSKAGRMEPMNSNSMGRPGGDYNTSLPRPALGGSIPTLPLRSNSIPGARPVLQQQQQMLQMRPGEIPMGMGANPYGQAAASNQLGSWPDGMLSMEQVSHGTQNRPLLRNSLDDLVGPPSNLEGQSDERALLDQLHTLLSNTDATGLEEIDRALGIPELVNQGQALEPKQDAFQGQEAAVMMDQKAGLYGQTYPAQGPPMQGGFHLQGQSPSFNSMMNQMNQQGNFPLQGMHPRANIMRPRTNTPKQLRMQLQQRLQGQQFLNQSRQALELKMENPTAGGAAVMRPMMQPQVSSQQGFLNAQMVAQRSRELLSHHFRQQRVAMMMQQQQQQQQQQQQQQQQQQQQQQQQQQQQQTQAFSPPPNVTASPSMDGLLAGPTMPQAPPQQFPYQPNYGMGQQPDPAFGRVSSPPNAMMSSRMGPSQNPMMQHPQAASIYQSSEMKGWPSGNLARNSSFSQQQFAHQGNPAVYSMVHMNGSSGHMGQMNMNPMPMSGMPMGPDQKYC
Nuclear receptor coactivator 1 (Homo sapiens), sequence (Q15788 whole entry, looked up, the tested form may be a part): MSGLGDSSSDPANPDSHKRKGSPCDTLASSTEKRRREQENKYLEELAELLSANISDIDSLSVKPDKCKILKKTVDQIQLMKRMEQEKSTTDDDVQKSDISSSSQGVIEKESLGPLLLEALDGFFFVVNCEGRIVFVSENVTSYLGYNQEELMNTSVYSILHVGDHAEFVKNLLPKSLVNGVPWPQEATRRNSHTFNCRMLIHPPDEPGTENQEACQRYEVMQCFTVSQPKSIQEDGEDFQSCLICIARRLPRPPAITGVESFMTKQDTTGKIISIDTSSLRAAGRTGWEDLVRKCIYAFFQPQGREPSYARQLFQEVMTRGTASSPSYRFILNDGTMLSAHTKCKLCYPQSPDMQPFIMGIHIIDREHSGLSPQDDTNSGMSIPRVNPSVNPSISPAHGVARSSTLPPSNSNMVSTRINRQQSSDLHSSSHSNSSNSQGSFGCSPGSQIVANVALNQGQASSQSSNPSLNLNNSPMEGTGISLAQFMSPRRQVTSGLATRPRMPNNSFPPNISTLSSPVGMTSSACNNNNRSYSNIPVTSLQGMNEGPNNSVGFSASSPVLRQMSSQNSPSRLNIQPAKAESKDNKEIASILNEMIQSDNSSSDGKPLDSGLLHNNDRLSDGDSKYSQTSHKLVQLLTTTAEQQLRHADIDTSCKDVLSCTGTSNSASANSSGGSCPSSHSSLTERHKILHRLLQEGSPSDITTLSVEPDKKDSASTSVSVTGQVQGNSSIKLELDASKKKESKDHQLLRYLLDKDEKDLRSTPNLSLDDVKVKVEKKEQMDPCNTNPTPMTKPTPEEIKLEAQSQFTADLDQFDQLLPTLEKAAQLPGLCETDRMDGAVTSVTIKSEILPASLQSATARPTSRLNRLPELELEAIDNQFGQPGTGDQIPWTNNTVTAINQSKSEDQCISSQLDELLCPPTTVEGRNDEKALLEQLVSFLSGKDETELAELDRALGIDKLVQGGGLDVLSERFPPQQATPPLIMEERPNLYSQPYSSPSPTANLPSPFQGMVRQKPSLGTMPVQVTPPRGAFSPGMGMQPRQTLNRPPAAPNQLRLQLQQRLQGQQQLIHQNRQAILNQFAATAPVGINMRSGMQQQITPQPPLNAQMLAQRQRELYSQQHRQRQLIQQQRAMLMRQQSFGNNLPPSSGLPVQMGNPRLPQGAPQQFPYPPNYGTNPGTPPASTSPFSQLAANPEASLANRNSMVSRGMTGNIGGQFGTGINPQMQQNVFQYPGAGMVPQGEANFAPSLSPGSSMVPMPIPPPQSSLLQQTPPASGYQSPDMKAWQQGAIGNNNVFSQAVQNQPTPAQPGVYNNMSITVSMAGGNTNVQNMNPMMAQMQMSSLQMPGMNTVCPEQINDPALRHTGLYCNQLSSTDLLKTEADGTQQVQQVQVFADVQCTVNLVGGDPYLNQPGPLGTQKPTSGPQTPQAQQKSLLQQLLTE

`Cc1cc(C)nc(SCC(=O)Nc2ccnc3ccccc23)n1`: the inhibition was 12.2% in test [1], 36.5% (active) in test [2], -7.31% in test [3] and 31.7% (active) in test [4].
On the same counts, the results for `CC(C)CC(=O)/C(=C\c1ccc(Cl)cc1Cl)n1cncn1` are 60.2% (active), 48.8% (active), 14.1% and 55.6% (active).
For `CN([C@@H](Cc1ccc(OS(=O)(=O)c2cccc3cnccc23)cc1)C(=O)N1CCN(c2ccccc2)CC1)S(=O)(=O)c1cccc2cnccc12`, the inhibition was -2.66% in test [1], 30.3% (active) in test [2], -4.42% in test [3] and 31.2% (active) in test [4].
Consider `c1cncc(CNc2ncnc3ccc(-c4ccoc4)cc23)c1`, for which the inhibition in test [1] is 75.2% (active); in test [2], 42.8% (active); in test [3] it was 66% (active); in test [4] it was 47.8% (active).
For `c1ccc(CNc2c3ccccc3nc3ccccc23)cc1`, in that order: 11.8%, 43.6% (active), 0.54% and 54.9% (active).
For `Cc1ccc(NC(=O)CCC(=O)N/N=C/c2ccc(O)cc2O)cc1`, in that order: 7.69%, 7.07%, 20.4% and 15.4%.
On the same counts, the results for `O=C(/C=C/c1ccc(Cl)cc1)NC(=S)Nc1ccc(NC(=O)c2ccco2)cc1` are 29.7%, 63.8% (active), 45.1% and 65% (active).
Take `CNC(=O)c1ccc(NC(=O)C2CCN(c3ncnc4sc(C)c(C)c34)CC2)cc1`: the inhibition in test [1] was 51.6% (active); in test [2], 35.5% (active); in test [3], 48.7% (active); in test [4], 30% (active).
With `Cc1sc2ncnc(N3CCC(C(=O)Nc4ccccc4C(C)(C)C)CC3)c2c1C`, the inhibition in test [1] is 35.8%; in test [2] it was 27.6%; in test [3] it was 41.9%; in test [4], 29.7% (active).
With `Cn1c(=O)c2c(nc(Oc3ccc4ccccc4c3)n2C)n(C)c1=O`, the inhibition in test [1] was 47.5% (active); in test [2], 39.4% (active); in test [3], 53.3% (active); in test [4], 34.7% (active).
For `CC(C)c1ccc(-c2nnn(CCC(=O)O)n2)cc1`, in that order: 52.2% (active), 46.8% (active), 41.3% and 37.5% (active).
With `Cn1c(=O)c2c(nc(NCc3ccco3)n2C/C=C/c2ccccc2)n(C)c1=O`, the inhibition is 36.4% in test [1], 44% (active) in test [2], 18.6% in test [3] and 39.9% (active) in test [4].
For `Cc1cc(=O)[nH]c(N/N=C/c2cc(C)n(CC(F)(F)F)c2C)n1`, in that order: 22%, 60.4% (active), 43.5% and 60.3% (active).
For `CC(C)c1ccc(-c2csc(NC(=O)c3cccs3)c2C(=O)O)cc1`, in that order: 8.33%, 18.6%, -2.31% and 33.9% (active).
Take `CN=C1S/C(=C\c2cc(C)n(-c3ccccc3F)c2C)C(=O)N1C`: the inhibition in test [1] is -15.3%; in test [2] it was -38.2%; in test [3], -105%; in test [4], -68%.
As for `CCN(CC)CCC(=O)Nc1cccc2c1C(=O)c1ccccc1C2=O`, the inhibition in test [1] was -12.3%; in test [2], 21.1%; in test [3], 8.87%; in test [4], 25.7% (active).
Take `CCN1/C(=C/c2ccc3cc(C)cc(C)c3[n+]2CC)Sc2cc(C)ccc21`: the inhibition in test [1] was 39.4%; in test [2], 66.3% (active); in test [3] it was 0.74%; in test [4], 59.3% (active).
For `CCc1nc(Cl)c(C#N)c2c1CCCC2`, the inhibition in test [1] was 43.2% (active); in test [2] it was 34.1% (active); in test [3] it was 34.8%; in test [4] it was 28.9% (active).
Turning to `N=c1c2c(-c3ccccc3)c(-c3ccccc3)n(Cc3ccco3)c2ncn1CCCn1ccnc1`, the inhibition in test [1] was 34%; in test [2] it was 54.2% (active); in test [3] it was 43.8%; in test [4] it was 57.4% (active).
With `COc1cc(OC)c2nc(C)c3c(c2c1)N(c1ccc(O)cc1)CC3`, the inhibition in test [1] is 5.19%; in test [2], 37.7% (active); in test [3], 12.8%; in test [4] it was 30.1% (active).
`Nc1nc(/C=C/c2cccnc2)nc(-c2ccccc2O)n1`: the inhibition in test [1] was -12.6%; in test [2], 0.59%; in test [3], -16.8%; in test [4], 14.2%.
For the molecule `Cc1cc(C(=O)COC(=O)c2cccc(NS(C)(=O)=O)c2)c(C)n1CC1CCCO1` (configuration not stated), the inhibition in test [1] was 19.3%; in test [2], -22.1%; in test [3] it was -46.9%; in test [4] it was -54.4%.
Take `Cc1nc2c(-c3ccc(Cl)cc3)c(C)[nH]n2c(=O)c1Cc1ccccc1`: the inhibition was 24.1% in test [1], 29.3% in test [2], 24.5% in test [3] and 22.1% in test [4].
With `COC(=O)c1c(C)oc2ccc(N(C(=O)c3ccncc3)S(=O)(=O)c3ccc(C)cc3C)cc12`, the inhibition in test [1] was 1.85%; in test [2], 36.2% (active); in test [3] it was -7%; in test [4], 27.3% (active).
As for `COC(=O)c1ccc2nc(NC(=O)C(C)(C)C)sc2c1`, the inhibition in test [1] is -14.6%; in test [2], -16.8%; in test [3] it was -142%; in test [4], -60.1%.
For `Cc1ccc(N=c2c([N+](=O)[O-])nn(-c3ccc4c(c3)OCCO4)n2O)cc1F`, in that order: 36.5%, -0.46%, 19.9% and -9.63%.
On the same counts, the results for `O=C(N/N=C/c1cc([N+](=O)[O-])ccc1O)c1cccc(N2CCCC2=O)c1` are 15.9%, 14.3%, 34.5% and 4.04%.
Take `c1ccc(-c2noc(-c3ccc4ccccc4c3)n2)nc1`: the inhibition in test [1] is 43.7% (active); in test [2], 19.2%; in test [3], -79.6%; in test [4] it was 23.7%.
As to `Cc1ccc(S(=O)(=O)N2CCOCC2)cc1NC(=O)CN1CCN(c2ccc(O)cc2)CC1`, the inhibition was 12.4% in test [1], -1.58% in test [2], -6.12% in test [3] and 11.1% in test [4].
With `COc1ccc(Cc2nnc(SCc3ccc([N+](=O)[O-])cc3)o2)cc1`, the inhibition was 26.2% in test [1], 15.8% in test [2], 19.3% in test [3] and 17.4% in test [4].
In the case of `O=C(Nc1ccc(N2CCN(C(=O)c3ccc(Cl)cc3)CC2)cc1)c1ccc2c(c1)OCCO2`, the inhibition in test [1] is 14.2%; in test [2] it was 42% (active); in test [3], 1.25%; in test [4] it was 42.5% (active).
Regarding `CCn1ccnc1CN(C)Cc1cn[nH]c1-c1ccc(OC)c(F)c1`, the inhibition in test [1] was 36.8%; in test [2], 26.1%; in test [3], 34.3%; in test [4] it was 28% (active).
Consider `CC1=C(C(=O)OCc2ccc3c(c2)OCO3)C(c2ccccc2)NC(=O)N1` (configuration not stated), for which the inhibition in test [1] is 78.7% (active); in test [2], 59.2% (active); in test [3], 68.9% (active); in test [4] it was 61.8% (active).
For `CC(C)(C)n1ncc2c(=O)n(CC(=O)OCc3ccccc3)cnc21`, in that order: 31.6%, 17%, -21.8% and -23.3%.
For `CC(C)(C)[C@H]1C=C(C(=O)Nc2ccccc2)O[C@@H](OCCCCO)C1`, in that order: -13.7%, -16.4%, -41.4% and -38%.
Consider `CCn1nc(C)c(CNC(=O)c2cc(COc3ccc(F)cc3Cl)on2)c1C`, for which the inhibition was 12.7% in test [1], 28.5% in test [2], 8.35% in test [3] and 20% in test [4].
With `COc1cc(/C=C/C(=O)Nc2ccc(OC)c(S(=O)(=O)N3CCOCC3)c2)ccc1OCC#N`, the inhibition in test [1] is 12.1%; in test [2] it was 32.6% (active); in test [3] it was 19.1%; in test [4], 40.3% (active).
With `O=[N+]([O-])c1ccc(NC(c2ccccc2)c2ccc3cccnc3c2O)cc1` (configuration not stated), the inhibition in test [1] was 65% (active); in test [2], 58.8% (active); in test [3], 65.4% (active); in test [4], 71.2% (active).
On the same counts, the results for `CCC(=O)Nc1cc2nn(-c3ccc(C)cc3)nc2cc1C` are -6%, -33.2%, -102% and -68%.
With `Cn1c(=N)n(CC(=O)c2ccc(Cl)c(Cl)c2)c2ccccc21`, the inhibition is -33.3% in test [1], -30.2% in test [2], -189% in test [3] and -61.4% in test [4].
For `Cc1cc(CNC(=O)c2cccc([N+](=O)[O-])c2C)c2ccccc2n1`, in that order: 13.9%, 41.2% (active), 16% and 35.8% (active).
As for `CC(C)(C)c1cc(C(=O)N/N=C/c2ccc(O)cc2)n(-c2ccccc2)n1`, the inhibition was 34.9% in test [1], 14% in test [2], 20.3% in test [3] and 13.7% in test [4].
For the molecule `CCN(CC)S(=O)(=O)c1ccc(/C=C/C(=O)Nc2ccc(F)c(F)c2F)cc1`, the inhibition in test [1] was -25.9%; in test [2], 30.7% (active); in test [3], 3.76%; in test [4], 28.7% (active).
Regarding `O=C(N/N=C/c1ccccc1O)c1cccc(C(F)(F)F)c1`, the inhibition in test [1] was 57.9% (active); in test [2], 43.2% (active); in test [3], 65.9% (active); in test [4] it was 48.8% (active).
With `Clc1cncc(Cl)c1N/N=C/c1ccncc1`, the inhibition in test [1] is 24.8%; in test [2], 26.7%; in test [3], 40.4%; in test [4], 27.4% (active).
As for `O=C(Nc1c2ccccc2nc2ccccc12)C(Cl)(Cl)Cl`, the inhibition was -27% in test [1], 10.5% in test [2], -35% in test [3] and 8.17% in test [4].
For `O=C(CSC1=NCCS1)Nc1ccnc2ccccc12`, in that order: 28.1%, 37.7% (active), 27.5% and 37.9% (active).
Consider `CC(=NNc1nc2ccccc2o1)c1cc2ccccc2cn1`, for which the inhibition is 88.8% (active) in test [1], 86.4% (active) in test [2], 80.6% (active) in test [3] and 86.3% (active) in test [4].
In the case of `CC12CCC(C(=O)N/N=C/c3ccc(O)cc3O)(OC1=O)C2(C)C` (configuration not stated), the inhibition is 6.17% in test [1], 16.8% in test [2], 11.4% in test [3] and 6.4% in test [4].
For `O=C(NNc1ccccc1)C(=O)NNc1ccccc1`, in that order: 25.6%, 49.3% (active), 8.21% and 48.9% (active).
For the molecule `Cc1ccc(C(=O)Nc2nc(-c3ccccn3)cs2)cc1S(=O)(=O)N1CCOCC1`, the inhibition in test [1] is 17%; in test [2] it was 29%; in test [3] it was 13.8%; in test [4] it was 35.8% (active).
On the same counts, the results for `CC1Sc2ccc(Cl)cc2-c2nc(N)ncc21` (configuration not stated) are 43.9% (active), 32.3% (active), 48.2% (active) and 39.7% (active).
For `NNC(=O)C(=O)Nc1ccc(O)cc1`, in that order: 2.12%, 8.64%, -20.1% and -2.23%.

In general, inhibition refers to the relative decrease from the control value, in per cent.
